The results in this text go back to PubChem BioAssay.

Molecules are shown by their SMILES. Results filed as inconclusive are left out. Active and inactive are the calls of the source.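 Rule for the calls, unless noted: active = viability increase at or above a cutoff of the median across tested compounds plus 3 SD (cut at about 8.5% in these data, passing the limit was not always enough); inconclusive = some gains above the cutoff, reason not given; inactive = the rest.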

In general, viability refers to a read-out of living cells in per cent, often relative to untreated cells. Usually inhibition stands for the change of the read-out against control, counted positive when it falls.

Assay [1] is described as follows: reducers of endogenous Her2 protein level, primary screen, SKBR3 breast tumor cells, AlphaScreen, ATP viability (AID 461;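 active = Her2 level under about 52% in both replicate screens, with viability over 70% of control, limit read from the data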;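 for Her2 level: lower value means less Her2 protein in the cells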;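 for viability: percent of carrier control wells set as 100% viability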). The settings on record: 18-24 h, measured here: SKBR3 viability, ATP luminescence, at 10 µM.
Assay [2] addresses Receptor tyrosine-protein kinase erbB-2 (Homo sapiens) (UniProt P04626). The assay is described as above. The following applies: 18-24 h, at 10 µM, stronger effect = lower value.
A short description of assay [3]: SK-BR-3 cell growth inhibitors, pilot screen, 24 h, human (AID 572;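 active = viability at or below 10% of carrier control in both of two separate runs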;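 note: compound exposure lasted between 18 and 24 h rather than exactly 24 h; 100% = carrier-treated control wells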). The settings on record: SK-BR-3 viability, CellTiter-Glo luminescence, at 10 µM, stronger effect = lower value. In general terms: In ATP-based viability assays light output follows the ATP content of the culture.
Assay [4] in a line: HUVEC growth inhibition – cell-based, human, primary screen (AID 575;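 active = viability at or below 30% in both replicate assays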;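 note: 100% = median of untreated cell wells with 0.1% DMSO on each plate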). The settings on record: HUVEC proliferation, CellTiter-Glo luminescence, 72 h; at 10 µM; stronger effect = lower value.
The nature of assay [5]: growth inhibitors of H69AR lung tumor, primary screen, human, duplicate replicates (AID 580;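 active = viability at or under a set limit in both replicates, limit being median viability minus 3 SD, cut at about 48% in these data, passing the limit was not always enough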;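 note: 100% = mean luminescence of untreated wells and 0% = no signal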). The following applies: H69AR lung tumor cells viability, ATP luminescence, 72 h; at 10 µM; stronger effect = lower value.
Assay [6] can be described thus: reversal of MRP1-mediated doxorubicin resistance, pilot screen, H69AR cells, doxorubicin co-treatment (AID 601;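 active = viability loss from added drug above about 55%, and viability with drug at most 40%, in both replicates, limit read from the data, passing the limit was not always enough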). The settings on record: CellTiter-Glo, 72 h, at 10 µM; for differential viability (reversal): stronger effect = higher value.
The nature of assay [7]: 384-well plate pilot, post-Golgi transport modulator project, inhibition of yeast transport mutant growth (AID 636; in the data active = inhibition above about 31%). The following applies: absorbance 615 nm, about 18 h, stronger effect = higher value.
Assay [8] is described as follows: growth suppression of yeast trafficking mutant, preliminary HTS, modulators of trafficking downstream of Golgi apparatus project, 1536-format plate, OD 615 nm (AID 637; in the data active = inhibition above about 30%). The following applies: yeast transport mutant growth, absorbance 615 nm, 18 h; stronger effect = higher value.
A short description of assay [9]: OD615 S. cerevisiae growth inhibition, permissive medium, pilot counter-assay, permissive growth control for S. cerevisiae lifespan shortening project (AID 705;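 active = growth inhibition above 25% in both replicates, a cutoff set 3 SD above the mean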). The following applies: OD615, 24 h, at 10 µM, stronger effect = higher value.
The nature of assay [10]: Restrictive medium S. cerevisiae growth inhibition, OD615, pilot screen of yeast lifespan reduction project, restrictive growth control (AID 706;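 active = growth inhibition above a set limit, 3 SD over mean compound inhibition, in both replicates, cut at about 43% in these data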;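 note: modified DeaD lifespan yeast strain shifted to restrictive glucose medium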). The settings on record: OD615, 48 h, at 10 µM, stronger effect = higher value.
Assay [11] can be described thus: viability gain of MRP-1-high H69AR cells under doxorubicin, pilot screen, MRP-1 activator project, CellTiter-Glo, duplicate (AID 807).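 Note: compound pretreatment 18-22 h then 72 h combined with doxorubicin; 0% = doxorubicin alone and 100% = vehicle without doxorubicin.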 The following applies: H69AR viability with doxorubicin, CellTiter-Glo luminescence; at 10 µM; stronger effect = higher value.
Assay [12] in a line: growth suppression of beta-catenin knockout HCT116, pilot screen, human colon tumor cells (AID 823;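 active = cell viability at or below a set limit in both duplicate runs, the limit being the all-compound median minus 4 SD, cut at about 23% in these data, passing the limit was not always enough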;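 note: 0% = wells killed by 20 µM Hyamine and 100% = untreated DMSO cell wells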). The settings on record: CellTiter-Glo, 60 h, at 10 µM, stronger effect = lower value.
The nature of assay [13]: growth suppression of PTEN-deleted HCT116, pilot screen, cell-based, HCT116 clonal line, CellTiter-Glo (AID 824;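 active = viability at or below 27.92% in each of two runs, the all-compound median minus 4 SD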;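 note: 0% = 20 µM Hyamine control and 100% = vehicle cell control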). The following applies: 60 h, at 10 µM, stronger effect = lower value.
Assay [14] in a line: inhibitors of the yeast RAM network, pilot screen, dse1pr::URA3 reporter, 5-FOA selection (AID 869;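 active = inhibition over a set limit, the all-compound mean plus 3 SD, in both replicate runs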;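 note: 0% = DMSO wells with no growth and 100% = 10 µM 1-NA-PP1 with full growth; RAM network block rescues cells from 5-FOA so hits raise OD615 growth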). The settings on record: S. cerevisiae dse1pr::URA3 5-FOA growth, OD615, 2 d; at 10 µM; stronger effect = higher value; strain carries analog-sensitive mutant Cbk1 kinase.
Assay [15] can be described thus: RAM signaling pathway blockade in yeast – S. cerevisiae, Pdr1DBD-CYC8 efflux-inhibited sensitized strain, primary screen (AID 1298;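 active = RAM network inhibition above 8.4% in each of two replicates, 3 SD over the compound average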;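 note: 0% = DMSO untreated cells without growth and 100% = 10 µM 1-NA-PP1 full growth; higher means more yeast growth rescued from 5-FOA killing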). The settings on record: S. cerevisiae cbk1-as DSE1-URA3 strain, 5-FOA growth OD615, 2 d; at 50 µM; stronger effect = higher value.
Setting [16] is: H69AR cells + 2 uM doxorubicin, measured here: viability with 2 uM doxorubicin, stronger effect = lower value.
[17] abbreviates: H69AR cells, compound alone cytotoxicity.

Sequence of Receptor tyrosine-protein kinase erbB-2 (Homo sapiens) (P04626 whole entry, looked up): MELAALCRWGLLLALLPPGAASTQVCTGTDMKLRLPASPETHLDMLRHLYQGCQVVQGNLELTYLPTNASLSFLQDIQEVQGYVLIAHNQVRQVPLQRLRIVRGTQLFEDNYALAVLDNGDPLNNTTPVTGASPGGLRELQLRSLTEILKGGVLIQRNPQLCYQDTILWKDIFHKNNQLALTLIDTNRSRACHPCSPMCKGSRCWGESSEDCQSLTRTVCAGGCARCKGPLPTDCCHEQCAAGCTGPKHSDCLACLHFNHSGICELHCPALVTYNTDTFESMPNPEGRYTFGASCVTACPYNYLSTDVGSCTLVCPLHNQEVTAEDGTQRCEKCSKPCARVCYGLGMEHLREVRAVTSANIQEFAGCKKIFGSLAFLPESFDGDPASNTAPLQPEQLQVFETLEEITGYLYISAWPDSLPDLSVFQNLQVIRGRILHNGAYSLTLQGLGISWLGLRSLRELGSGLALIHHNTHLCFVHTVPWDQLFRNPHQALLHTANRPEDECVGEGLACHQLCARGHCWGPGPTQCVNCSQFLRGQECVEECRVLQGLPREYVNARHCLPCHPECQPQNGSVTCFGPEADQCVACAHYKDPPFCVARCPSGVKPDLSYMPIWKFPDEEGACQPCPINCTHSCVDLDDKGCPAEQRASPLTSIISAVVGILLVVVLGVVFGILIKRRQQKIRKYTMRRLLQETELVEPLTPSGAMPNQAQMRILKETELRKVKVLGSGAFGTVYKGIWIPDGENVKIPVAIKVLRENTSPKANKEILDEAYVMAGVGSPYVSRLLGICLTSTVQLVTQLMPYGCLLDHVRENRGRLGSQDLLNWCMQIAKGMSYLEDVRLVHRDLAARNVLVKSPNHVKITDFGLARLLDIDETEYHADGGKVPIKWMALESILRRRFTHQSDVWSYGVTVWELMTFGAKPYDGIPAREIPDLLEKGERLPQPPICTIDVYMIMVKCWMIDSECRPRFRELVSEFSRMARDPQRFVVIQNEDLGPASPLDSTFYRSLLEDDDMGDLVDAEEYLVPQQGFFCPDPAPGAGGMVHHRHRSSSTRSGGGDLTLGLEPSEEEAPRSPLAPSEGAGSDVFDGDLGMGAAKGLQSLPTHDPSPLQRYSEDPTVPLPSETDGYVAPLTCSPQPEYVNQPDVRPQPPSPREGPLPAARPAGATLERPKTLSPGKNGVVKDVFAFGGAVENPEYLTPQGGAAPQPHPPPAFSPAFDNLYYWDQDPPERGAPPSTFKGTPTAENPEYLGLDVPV

For the molecule `Cn1nnc2cc(C(=O)N3CCCCCC3)ccc21`, the viability in assay [1] was 81.5%; in assay [3] it was 81.5% (inactive); in [4] it was 81.7% (inactive); in assay [5] it was 105% (inactive); in assay [6] (setting [16]), 94.3%; in [6] (setting [17]), 105%. In addition, the viability in [12] was 109% (inactive); in assay [13], 96% (inactive). In addition, in assay [2], the Her2 level was 99.5% (inactive). Further, in [6] (H69AR cells + 2 uM doxorubicin), the differential viability (reversal) is 10.6% (inactive). In addition, the inhibition in [7] was -4.73% (inactive); in assay [8], -6.23% (inactive); in [14] it was 0.345% (inactive). Also, the values for the growth inhibition in assay [9] and in [10] were -10.5% (inactive) and -19.7% (inactive), respectively. In addition, the viability increase in [11] was -0.53% (inactive). Moreover, the RAM network inhibition in assay [15] was 1.87% (inactive).
`Cc1nc2sc(C(c3cccs3)N3CC(C)CC(C)C3)c(O)n2n1` (stereo not given): the viability in assay [1] is 89.5%; in assay [3], 89.5% (inactive); in assay [4], 108% (inactive); in [5], 95.2% (inactive); in assay [6] (setting [16]) it was 93.8%; in [6] (setting [17]), 95.2%. Also, the results for the viability in [12] and in assay [13] were 107% (inactive) and 95.2% (inactive), respectively. Also, in [2], the Her2 level is 92% (inactive). For the same molecule, the differential viability (reversal) in assay [6] (H69AR cells + 2 uM doxorubicin) is 1.38% (inactive). For the same molecule, the figures for the inhibition in assay [7], in [8] and in assay [14] were -0.27% (inactive), 8.85% (inactive) and 1.53% (inactive), respectively. In addition, the values for the growth inhibition in assay [9] and in assay [10] were -11.2% (inactive) and -10.1% (inactive), respectively. Besides, in [11], the viability increase is -2.1% (inactive). Further, in assay [15], the RAM network inhibition was 5.64% (inactive).
As to `COc1ccc(OC)c(NC(=O)c2cn(C)c(=O)c3cc(OC)c(OC)cc23)c1`, the viability in [1] was 104%; in assay [3] it was 104% (inactive); in assay [4], 97.2% (inactive); in assay [5] it was 93.8% (inactive); in assay [6] (setting [16]), 88.1%; in assay [6] (setting [17]), 93.8%. Also, the viability in assay [12] was 99.6% (inactive); in assay [13], 96.7% (inactive). In assay [2], the Her2 level is 104% (inactive). In addition, the differential viability (reversal) in assay [6] (H69AR cells + 2 uM doxorubicin) is 5.68% (inactive). For the same molecule, the values for the inhibition in assay [7], in assay [8] and in [14] were -0.41% (inactive), 28.7% (inactive) and 0.435% (inactive), respectively. In addition, the growth inhibition in [9] is -17.3% (inactive); in [10], -19.3% (inactive). Moreover, in assay [11], the viability increase was -4.55% (inactive). In addition, in assay [15], the RAM network inhibition was 3.89% (inactive).
Regarding `Cc1c(C(=O)OC2CCC(C)CC2)[nH]c2c1C(=O)CCC2` (stereo not given), the viability is 69.5% in [1]; 69.5% (inactive) in assay [3]; 87.6% (inactive) in [4]; 86.8% (inactive) in assay [5]; 91.2% in assay [6] (setting [16]); 86.8% in assay [6] (setting [17]). In addition, the viability is 97.7% (inactive) in assay [12] and 92.9% (inactive) in assay [13]. Besides, the Her2 level in assay [2] was 78% (inactive). In assay [6] (H69AR cells + 2 uM doxorubicin), the differential viability (reversal) was -4.38% (inactive). For the same molecule, the inhibition in [7] was 5.07% (inactive); in assay [8], 1.97% (inactive); in assay [14], 1.67% (inactive). Besides, the growth inhibition in assay [9] was -11.8% (inactive); in [10], -6.09% (inactive). In addition, the viability increase in assay [11] is 2.52% (inactive). Also, the RAM network inhibition in assay [15] is 3.39% (inactive).
As to `CC(C)CNc1oc(-c2ccc(F)cc2)nc1C#N`, the viability was 108% in [1]; 108% (inactive) in assay [3]; 103% (inactive) in [4]; 94.2% (inactive) in [5]; 92.5% in assay [6] (setting [16]); 94.2% in assay [6] (setting [17]). Moreover, the viability in assay [12] is 101% (inactive); in assay [13], 84.7% (inactive). Besides, the Her2 level in assay [2] was 110% (inactive). In addition, the differential viability (reversal) in [6] (H69AR cells + 2 uM doxorubicin) is 1.69% (inactive). Besides, the inhibition in assay [7] was -7.47% (inactive); in assay [8], -4.1% (inactive); in [14], 0.19% (inactive). Moreover, the growth inhibition in assay [9] is -15.3% (inactive); in assay [10] it was -11.5% (inactive). Also, in [11], the viability increase is 1.69% (inactive). For the same molecule, in assay [15], the RAM network inhibition was 5.05% (inactive).
